Results from PubChem BioAssay AID1159580 (chemical genetic matrix, 2015).
In all, about 5,500 compounds went through this assay and about 2,000 (36%) were called active. Inconclusive results (about 18%) are left out. Rule as the data show it: active = normalized growth mostly below about 0.91 (no sharp cut-off); inconclusive = no clear call, values can overlap the other calls; inactive = mostly above about 0.92. The list shows a part of the results.

Assay: chemical genetic growth profiling, strain panel (AID 1159580);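 also: tested at 20 µM; growth read once vehicle control cultures reached saturation at 30 °C; 1 = growth at the plate median or of vehicle wells; lower values mean less growth of the strain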
Details: S. cerevisiae deletion strains, growth OD

Measured: normalized growth

N#Cc1c(Cl)cccc1N1CCCC1
inactive: locus YBR229C, strain ROT2, hits give low values 0.935 | locus YDL134C, strain PPH21, hits give low values 0.98 | locus YDR150W, strain NUM1, hits give low values 0.85 | locus YLR058C, strain SHM2 (second series), hits give low values 0.952 | locus YLR085C, strain ARP6, hits give low values 0.791 | locus YMR263W, strain SAP30, hits give low values 0.915 | locus YNL128W, strain TEP1, hits give low values 0.922 | locus YPR135W, strain CTF4, hits give low values 0.769
active: locus YAL013W, strain DEP1, hits give low values 0.877 | locus YDL101C, strain DUN1, hits give low values 0.87 | locus YEL061C, strain CIN8, hits give low values 0.891 | locus YGR078C, strain PAC10, hits give low values 0.851 | locus YHR030C, strain SLT2, hits give low values 0.615 | locus YHR087W, strain rtc3, hits give low values 0.886 | locus YJR043C, strain POL32, hits give low values 0.861 | locus YJR075W, strain HOC1, hits give low values 0.801 | locus YLR039C, strain RIC1, hits give low values 0.576 | locus YLR262C, strain YPT6, hits give low values 0.567 | locus YML094W, strain GIM5, hits give low values 0.779 | locus YMR219W, strain ESC1, hits give low values 0.931 | locus YNL153C, strain GIM3, hits give low values 0.833 | locus YNL298W, strain CLA4 (second series), hits give low values 0.762 | locus YNL322C, strain KRE1, hits give low values 0.929 | locus YNR030W, strain Alg12, hits give low values 0.83 | locus YOL006C, strain TOP1, hits give low values 0.473 | locus YPL055C, strain LGE1, hits give low values 0.776 | locus YPL241C, strain CIN2, hits give low values 0.815
